Assay outcomes from PubChem.
LmPK inhibitor: inhibitors of Leishmania mexicana pyruvate kinase. Potency, µM (doses to about 57.5 µM), for the others: at the top dose activity change, negative = inhibition, actives largely listed as inhibitors. Q27686. AID 1721. purified LmPK, Kinase-Glo ATP luminescence, 1 h. actives 0.37% (n = 290,000); also: potency is read from the fitted curve at half-maximal effect; % is scaled to controls: 0 for no effect and ±100 for the full control effect
Target sequence (Q27686 whole entry, looked up): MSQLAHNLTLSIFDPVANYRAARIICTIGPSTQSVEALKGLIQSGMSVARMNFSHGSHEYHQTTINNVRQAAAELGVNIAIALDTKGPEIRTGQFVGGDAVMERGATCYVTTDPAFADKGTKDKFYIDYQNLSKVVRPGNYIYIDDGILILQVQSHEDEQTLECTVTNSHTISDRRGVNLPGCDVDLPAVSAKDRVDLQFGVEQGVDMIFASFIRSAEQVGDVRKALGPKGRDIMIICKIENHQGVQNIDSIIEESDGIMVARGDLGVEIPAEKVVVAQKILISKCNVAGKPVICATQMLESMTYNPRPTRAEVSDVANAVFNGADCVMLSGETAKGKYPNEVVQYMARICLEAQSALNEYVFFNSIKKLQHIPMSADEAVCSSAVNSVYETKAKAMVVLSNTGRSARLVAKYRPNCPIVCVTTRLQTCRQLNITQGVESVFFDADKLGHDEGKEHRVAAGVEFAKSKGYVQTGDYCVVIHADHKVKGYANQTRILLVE
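Purified LmPK (0.1 nM) converted ADP (0.1 mM) to ATP with PEP (0.5 mM) in imidazole buffer pH 7.2 with KCl and MgCl2, 1 h at room temperature. ATP was read by Kinase-Glo luminescence; data normalized to uninhibited and no-enzyme controls.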
Shiga inhibitor: inhibitors of Shiga toxin in Vero cells. inhibition, % at 38.7 µM. actives 9.2% (n = 290,000). Vero cells, Shiga toxin protein synthesis inhibition reporter; in the data active = inhibition mostly above about 28%, no sharp cut-off; inactive = mostly below about 43%; also: 0% is about no effect
Pf growth 48h: inhibits P. falciparum growth in the first generation, 48 h; P. falciparum luciferase growth in erythrocytes, 48 h; Potency, µM (doses to about 28.7 µM), inactives show at the highest dose activity change, negative = inhibition, actives largely listed as inhibitors; actives 5.9% (n = 310,000); also: potency is read from the fitted curve at half-maximal effect; % is scaled to controls: 0 for no effect and ±100 for the full control effect
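Firefly luciferase activity from engineered P. falciparum reports growth; inhibitors lower the luminescent signal. Cultures contained 2% hematocrit erythrocytes at 0.1% final parasitemia.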
CHX counter: affects cycloheximide protein synthesis inhibition readout, counter-screen. cell reporter, cycloheximide protein synthesis inhibition counterscreen. max response, %. actives 12% (n = 300,000). AID 2314; in the data active = max response mostly above about 13%, no sharp cut-off; inactive = mostly below about 14%; also: read at 38.3 µM for the half of the compounds with a filed dose; 0% is about no effect
Pf growth 96h: P. falciparum growth inhibition at 96 hours; P. falciparum luciferase reporter growth, 96 h; Potency, µM (series often up to 28.7 µM), for inactives: top-dose activity change, negative = inhibition, most hits filed as inhibitors; actives 6.9% (n = 320,000); also: potency is read from the fitted curve at half-maximal effect; % is scaled to controls: 0 for no effect and ±100 for the full control effect
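Two-generation exposure (96 h) targets delayed-death phenotype. Reporter parasites carrying integrated firefly luciferase, in red cells at 2% hematocrit and 0.05% parasitemia final, kept at 37 C, 5% CO2; luminescence loss indicates inhibition.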
An asterisk follows results filed as active. The list is not random: actives were taken first. Their share in the collection is about 22%. Unless noted, calls follow the shape of the dose curve; as a rule, active = well fitted inhibition curve with a large enough effect; inconclusive = small, poorly fitted or top-dose-only effect, or another doubt; inactive = no such curve, though single readings can be large or run the other way.

How did Nc1nc2n(n1)C(=O)CC(c1ccccc1)N2 (configuration not stated) do in these assays?
LmPK inhibitor: 2.5%; Shiga inhibitor: -12.0; Pf growth 48h: 15.8%; CHX counter: -2.5; Pf growth 96h: 9.28µM*

How did CNC(=O)C(N)CSC(C)C1=C(C)c2cc3[n-]c(cc4nc(cc5[n-]c(cc1n2)c(C)c5CCC(=O)O)C(CCC(=O)O)=C4C)c(C)c3C(C)SCC(N)C(=O)NC.[Fe+2] (configuration not stated) do in these assays?
Pf growth 48h: -41.3%; Pf growth 96h: inconclusive

What do the screens show for `Cc1ccc([C@@H]2CC=C(C(=O)O)CN2S(=O)(=O)c2ccc(C)cc2)cc1`?
Pf growth 48h: -13.4%; Pf growth 96h: 56.9%

Results for Cc1cccc(-n2cnc(C(=O)O)c2)n1 ?
LmPK inhibitor: -2.7%; Shiga inhibitor: -5.0; Pf growth 48h: -0.4%; CHX counter: -2.9; Pf growth 96h: -14.2%

What do the screens show for `C[C@H]1CCC/C=C/C2C[C@H](O)CC2[C@H](O)/C=C/C(=O)O1` (some centres not stated)?
LmPK inhibitor: 15.6%; Shiga inhibitor: 1.9; Pf growth 48h: 2.94µM*; CHX counter: -6.3; Pf growth 96h: 2.08µM*

What do the screens show for `Cc1cc(C)cc(NC(=O)NCc2c(-c3ccccc3)noc2C)c1`?
LmPK inhibitor: -1.0%; Shiga inhibitor: 13.5; Pf growth 48h: inconclusive; CHX counter: -1.3; Pf growth 96h: inconclusive

Results for CCN(CC)Cc1cc(C(=O)O)c(C)o1 ?
LmPK inhibitor: 2.5%; Shiga inhibitor: 53.3*; Pf growth 48h: 40.7%; CHX counter: 13.4*; Pf growth 96h: inconclusive

Results for CSCCC(NC(=O)c1ccco1)C(=O)Nc1ccc(C)c(S(=O)(=O)N2CCOCC2)c1 (configuration not stated) ?
Pf growth 48h: inconclusive; Pf growth 96h: -5.3%

Results for COc1ccc(CCN(C)CCCN2CCc3cc(OC)c(OC)cc3CC2=O)cc1OC ?
Shiga inhibitor: -4.8; Pf growth 48h: inconclusive; CHX counter: 3.5; Pf growth 96h: inconclusive

What do the screens show for `O=C(Nc1ccccn1)c1cccc(S(=O)(=O)N2CCc3ccccc3C2)c1`?
Pf growth 48h: 34.9%; Pf growth 96h: 0.0%

What do the screens show for `CC(C)(C)c1ccc(-c2noc(CCC(=O)NCc3ccco3)n2)cc1`?
LmPK inhibitor: -6.3%; Shiga inhibitor: 73.5; Pf growth 48h: 126.3%; CHX counter: 34.2*; Pf growth 96h: 326.6%

What do the screens show for `CCN(CC)CCOC(=O)C(O)(c1ccccc1)c1ccccc1`?
LmPK inhibitor: 0.2%; Shiga inhibitor: -6.4; Pf growth 48h: 6.8%; CHX counter: -4.0; Pf growth 96h: -1.1%

How did COc1ccccc1CNC(=O)[C@H](NC(=O)C1CCN(C(=O)[C@@H](N)CCSC)CC1)C(C)C do in these assays?
LmPK inhibitor: 5.6%; Shiga inhibitor: 8.6; Pf growth 48h: -7.0%; CHX counter: 1.9; Pf growth 96h: inconclusive

How did CC(C)(CNS(=O)(=O)c1ccc2ccccc2c1)N1CCOCC1 do in these assays?
Pf growth 48h: -10.8%; Pf growth 96h: inconclusive

What do the screens show for `Clc1ccccc1OCc1nc(-c2ccc(Br)o2)no1`?
LmPK inhibitor: 4.7%; Shiga inhibitor: 70.3*; CHX counter: 53.7*; Pf growth 96h: 3.3%

Results for COc1cc(SC)ccc1C(=O)Nc1ncc(C)s1 ?
LmPK inhibitor: -4.0%; Shiga inhibitor: 8.9; Pf growth 48h: 339.2%; CHX counter: -6.6; Pf growth 96h: 22.9%

What do the screens show for `C=C(C)COc1ccc(-c2ncncc2Oc2ccc(OC)cc2)c(O)c1`?
LmPK inhibitor: -15.6%; Shiga inhibitor: 85.1*; Pf growth 48h: 3.7µM*; CHX counter: 28.3*

How did Cc1cccc(NC(=O)c2cc(S(=O)(=O)N(C)c3ccc(F)cc3)ccc2Cl)n1 do in these assays?
Pf growth 48h: 0.329µM*; Pf growth 96h: 0.37µM*

Results for CCC(C)NC(=O)c1cc2c(=O)[nH]c3ccc(C)cc3c2s1 (configuration not stated) ?
LmPK inhibitor: -2.1%; Shiga inhibitor: -2.6; Pf growth 48h: inconclusive; CHX counter: -1.8; Pf growth 96h: 36.4%

Results for CCc1ccc(NC(=O)C2C3C=CC(C4CC34)C2C(=O)O)cc1 (configuration not stated) ?
LmPK inhibitor: -5.5%; Shiga inhibitor: 19.1; Pf growth 48h: 56.0%; CHX counter: 13.9*; Pf growth 96h: 69.8%

How did Cc1ccc(/C=C/c2onc(C)c2S(=O)(=O)N2CCC(C(=O)N3CCCCC3)CC2)cc1 do in these assays?
LmPK inhibitor: -7.6%; Shiga inhibitor: -0.9; Pf growth 48h: inconclusive; CHX counter: -2.2; Pf growth 96h: -13.1%

How did c1ccc2c(c1)CCCN2c1nc2ccccc2n2cnnc12 do in these assays?
LmPK inhibitor: 12.8%; Shiga inhibitor: 107.0*; CHX counter: 29.9*; Pf growth 96h: 23.6%

What do the screens show for `CCn1ncc(Br)c1C(=O)Nc1ncc(C)s1`?
LmPK inhibitor: -5.0%; Shiga inhibitor: 68.9*; Pf growth 48h: 37.4%; CHX counter: 26.8; Pf growth 96h: 138.2%

How did O=C(COc1ccccc1)N1N=C(c2cccnc2)CC1(O)C(F)(F)F (configuration not stated) do in these assays?
LmPK inhibitor: 6.0%; Shiga inhibitor: -18.6; Pf growth 48h: inconclusive; CHX counter: -2.1; Pf growth 96h: 0.928µM*

What do the screens show for `COc1cc(Cl)c(C)cc1NC(=O)CNC(C)c1ccccc1OC` (configuration not stated)?
LmPK inhibitor: -0.3%; Shiga inhibitor: -10.1; Pf growth 48h: -12.2%; CHX counter: 0.4; Pf growth 96h: 9.28µM*

How did CC(C)C[C@H](NC(=O)[C@H](Cc1ccccc1)n1c(=O)[nH]c2ccccc2c1=O)C(=O)N1CCC[C@@H]1C(=O)O do in these assays?
LmPK inhibitor: -5.5%; Shiga inhibitor: -3.1; Pf growth 48h: -2.3%; CHX counter: -1.3; Pf growth 96h: -19.7%

How did Cc1nnc(Nc2ccc3c(c2)OCO3)c2ccccc12 do in these assays?
LmPK inhibitor: -5.7%; Shiga inhibitor: 114.2*; Pf growth 48h: 82.1%; CHX counter: 19.9; Pf growth 96h: inconclusive

Results for Cc1cccc(Cc2nnc(CCC(=O)NCc3ccncc3C)o2)c1 ?
LmPK inhibitor: 4.9%; Shiga inhibitor: 34.7; Pf growth 48h: inconclusive; CHX counter: 31.3*; Pf growth 96h: inconclusive

What do the screens show for `C[C@H](NC(=O)c1nc[nH]c1C(=O)N[C@@H](Cc1ccccc1)C(=O)OC(C)(C)C)C(=O)OC(C)(C)C`?
LmPK inhibitor: 0.2%; Shiga inhibitor: 9.0; Pf growth 48h: 7.38µM*; CHX counter: -4.4; Pf growth 96h: inconclusive

How did CCOc1ccc(-n2c(SCC(=O)NCc3ccco3)nc3ccccc3c2=O)cc1 do in these assays?
LmPK inhibitor: 0.8%; Shiga inhibitor: 16.3; Pf growth 48h: inconclusive; CHX counter: 9.3; Pf growth 96h: 34.7%

How did C=CCn1c(SCC(=O)c2ccc(O)c(O)c2)nnc1-c1ccc(OC)cc1 do in these assays?
Pf growth 48h: 2.62µM*; Pf growth 96h: inconclusive
